Several values for one entry are separate records, joined by “and”; a condition that tells them apart may be missing. Identical values can stand only once. Records with an inconclusive call do not appear. A call without a number means that no potency is given here. A structure can be active in one record and inactive in another. Activity calls are given as the source filed them. Unless noted, calls come from the whole dose curve.
Columns and labels:
[1] = Nuclear factor erythroid 2-related factor 2/antioxidant responsive element (Nrf2/ARE) small molecule agonists: qHTS cell viability counter screen in human keratinocytes (AID 1919968; active = well fitted curve in the direction sought with a large enough effect in the repeat runs; an effect the other way counts as inactive or inconclusive; note: nearly all actives have a fitted effect of over 55% in size)
Summary of the method: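 KeratinoSens HaCaT cells, 1,500/well, preincubated 5 h, then exposed to compounds in DMSO for 23 h at 37 C/5% CO2. Viability read as CellTiter-Fluor fluorescence after 1 h, in the same wells as the ARE-luciferase read.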

[2] = Nuclear factor erythroid 2-related factor 2/antioxidant responsive element (Nrf2/ARE) small molecule agonists: luciferase reporter gene qHTS assay in human keratinocytes (AID 1919969); note: nearly all actives have a fitted effect of over 35% in size; note: potency is the fitted concentration of half-maximal effect
[3] = molecular target: KiSS-1 receptor (Homo sapiens) (UniProt Q969F8); assay: Human kisspeptin (KISS1R) small molecule agonists, calcium flux assay in KISS1R-HEK293 cells (AID 1920064; active = well fitted curve in the direction sought with a large enough effect in the repeat runs; an effect the other way counts as inactive or inconclusive)
Summary of the method: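 HEK293 cells stably expressing human KISS1R were loaded with calcium dye for 1 h at 37 C, then given compound; fluorescence (Ex/Em 480/540) was read kinetically for 3 min. Fifteen concentrations, triplicate.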

[4] = G protein-coupled receptor (GPCR) small molecule agonists, calcium flux assay: HEK293 wild type cell line counter screen (AID 1920065)
Summary of the method: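 Wild-type HEK293 cells plated 18 h, loaded with calcium dye 1 h at 37 C, then compounds added in agonist mode (ATP as positive control). Kinetic fluorescence Ex/Em 480/540 recorded 3 min at 1 sec intervals; 15 concentrations, triplicate.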

[5] = p53 small molecule agonists, cell-based qHTS assay with human liver microsomes (AID 1963577);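 note: p53 response element beta-lactamase reporter cells with liver microsomes plus NADPH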
Summary of the method: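 With metabolic activation: human liver microsomes (0.5 mg/mL final) plus NADPH (0.5 mg/mL final) added alongside compounds to p53RE-bla cells; 16 h 37 C exposure; beta-lactamase read by LiveBLAzer fluorescence.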

[6] = p53 small molecule agonists, cell-based qHTS assay with rat liver microsomes (AID 1963578)
Summary of the method: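 Metabolic activation by rat liver microsomes and NADPH, each 0.5 mg/mL final, added right after compounds to p53RE-bla reporter cells (4,000/well, plated 5 h earlier). 16 h at 37 C, then LiveBLAzer substrate for 2 h at room temperature in the dark; fluorescence read-out.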

[7] = p53 small molecule agonists, cell-based qHTS assay with human liver microsomes: qHTS cell viability counter screen (AID 1963579); note: nearly all actives have a fitted effect of over 45% in size
Summary of the method: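 Metabolic activation used human liver microsomes and NADPH, both 0.5 mg/mL final, over 16 hours at 37 C on p53RE-bla cells (4,000/well). Cytotoxicity measured by CellTiter-Glo luminescence, 30 min at room temperature.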

[8] = p53 small molecule agonists, cell-based qHTS assay with rat liver microsomes: qHTS cell viability counter screen (AID 1963580); note: nearly all actives have a fitted effect of over 45% in size
Summary of the method: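 HCT-116 p53RE-bla, 4,000 cells/well, 5 h pre-incubation; cpd + rat liver microsomes 0.5 mg/mL + NADPH 0.5 mg/mL (final); 16 h, 37 C; CellTiter-Glo, 30 min RT; luminescence.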

[9] = p53 small molecule agonists, cell-based qHTS assay: qHTS cell viability counter screen (AID 1963581); note: nearly all actives have a fitted effect of over 45% in size
Summary of the method: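 p53RE-bla HCT-116 cells, compounds added 5 h after plating and incubated 16 h at 37 C. Cytotoxicity measured in the same wells as intracellular ATP by CellTiter-Glo luminescence after 30 min at room temperature.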

[10] = p53 small molecule agonists, cell-based qHTS assay (AID 1963582; active = well fitted activation curve with a large enough effect in the signal ratio in the repeat runs, not every such curve was filed as active; the % refers to the signal ratio)
Summary of the method: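 p53RE-bla reporter cells, compounds added in DMSO after 5 h plating, incubated 16 h at 37 C. Beta-lactamase read via 2 h room-temperature LiveBLAzer B/G FRET substrate, fluorescence intensity.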

[11] = molecular target: 5-hydroxytryptamine receptor 2A (Homo sapiens) (UniProt P28223); assay: 5-hydroxytryptamine receptor 2A (HTR2A) small molecule antagonists, cell-based qHTS assay (AID 1963586); note: nearly all actives have a fitted effect of over 45% in size
Summary of the method: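 Antagonist-mode intracellular calcium assay: DOI (4 nM) added after 5 min compound pre-incubation at room temperature to dye-loaded HTR2A-CHO cells. Fluorescence followed for 3 min, sampled every second.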

[12] = molecular target: 5-hydroxytryptamine receptor 2A (Homo sapiens) (UniProt P28223); assay: 5-hydroxytryptamine receptor 2A (HTR2A) small molecule agonists, cell-based qHTS assay (AID 1963587); note: nearly all actives have a fitted effect of over 30% in size; note: potency is the fitted concentration of half-maximal effect
Summary of the method: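 Kinetic calcium-flux fluorescence (2 min, 1 sec intervals) after compound addition in agonist mode. HTR2A-CHO cells were cultured 18 h, then dye-loaded 1 h at 37 C.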

[13] = molecular target: Muscarinic acetylcholine receptor M1 (Homo sapiens) (UniProt P11229); assay: Cholinergic receptor muscarinic 1 (CHRM1) small molecule antagonists, cell-based qHTS assay (AID 1963588); note: nearly all actives have a fitted effect of over 40% in size
Summary of the method: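 CHRM1-CHO calcium-flux assay, antagonist mode. Cells were seeded 18 h, dye-loaded 1 h at 37 C and given compound for 5 min at RT, then acetylcholine was added at 50nM. FDSS fluorescence was read 3 min; 15 concentrations, three runs.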

[14] = molecular target: Muscarinic acetylcholine receptor M1 (Homo sapiens) (UniProt P11229); assay: Cholinergic receptor muscarinic 1 (CHRM1) small molecule agonists, cell-based qHTS assay (AID 1963589); note: nearly all actives have a fitted effect of over 35% in size; note: potency is the fitted concentration of half-maximal effect
Summary of the method: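 CHO cells stably expressing human CHRM1 were loaded with calcium dye for 1 h at 37 C, then compound was added in agonist mode. Intracellular calcium fluorescence was followed kinetically at 1 s intervals. Fifteen concentrations were tested in three independent runs.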

[15] = cAMP Responsive Elements (CRE) small molecule agonists, cell-based qHTS assay (AID 1963590)
Summary of the method: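 CRE-bla HEK 293T cells, 2,000/well in DMEM with 10% dialyzed FBS and 25 mM HEPES, pre-incubated 18 h at 37 C, then exposed to compound 3 h at 37 C. Beta-lactamase reporter read with LiveBLAzer B/G FRET substrate after 2 h at room temperature.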

[16] = cAMP Responsive Elements (CRE) small molecule antagonists, cell-based qHTS assay (AID 1963591; active = well fitted inhibition curve with a large enough effect in the signal ratio in the repeat runs, not every such curve was filed as active; the % refers to the signal ratio)
Summary of the method: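 CRE-bla HEK293T cells plated 18 h, then given compound plus NKH477 at 0.25 uM final for 3 h at 37C. Beta-lactamase reporter read with LiveBLAzer B/G FRET substrate after 2 h at room temperature.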

[17] = molecular target: Beta-2 adrenergic receptor (Homo sapiens) (UniProt P07550); assay: Adrenergic beta2 receptor (ADRB2) small molecule antagonists, cell-based qHTS assay (AID 1963592); note: series mostly up to about 92 µM; nearly all actives have a fitted effect of over 50% in size
Summary of the method: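 Cells (CHO, stable ADRB2 overexpression) incubated 18-20hr at 37C; compounds added from DMSO; agonist mix (1nM isoproterenol, 100uM IBMX, 25uM Ro-20-1724) added; 0.5hr RT; d2-cAMP and anti-cAMP-cryptate added; 1hr RT; 665/615 nm read.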

[18] = molecular target: D(2) dopamine receptor (Homo sapiens) (UniProt P14416); assay: Dopamine D2 receptor (DRD2) small molecule agonists, cell-based qHTS assay (AID 1963594); note: nearly all actives have a fitted effect of over 35% in size
Summary of the method: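 cAMP accumulation in DRD2-HEK293 cells measured by HTRF after 1 h detection; compounds added 10 min before NKH477 (200nM […]) forskolin-analogue stimulation, 30 min at room temperature, with Ro20-1724 present at 0.1 mM final.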

[19] = molecular target: D(2) dopamine receptor (Homo sapiens) (UniProt P14416); assay: Dopamine D2 receptor (DRD2) small molecule antagonists, cell-based qHTS assay (AID 1963595; active = well fitted inhibition curve with a large enough effect in the signal ratio in the repeat runs, with a control signal flat; the % refers to the signal ratio)
Summary of the method: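 Antagonist mode in DRD2-HEK293 cells: after compound addition with 0.1 mM Ro20-1724, cells received quinpirole (12 nM) and NKH477 (200 nM) for 30 min at room temperature; HTRF cAMP read after 1 h detection.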

[20] = molecular target: Beta-2 adrenergic receptor (Homo sapiens) (UniProt P07550); assay: Adrenergic beta2 receptor (ADRB2) small molecule agonists, cell-based qHTS assay (AID 1963593);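 note: CHO cells stably overexpressing human ADRB2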
Summary of the method: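 CHO cells stably over-expressing ADRB2 were plated overnight at 37C, then dosed with compounds plus a stimulation mix containing 100uM IBMX and 25uM Ro-20-1724 for 0.5hr at room temperature. cAMP was measured by HTRF competition, 1hr.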

5-hydroxytryptamine receptor 2A (Homo sapiens), sequence (P28223 whole entry, looked up): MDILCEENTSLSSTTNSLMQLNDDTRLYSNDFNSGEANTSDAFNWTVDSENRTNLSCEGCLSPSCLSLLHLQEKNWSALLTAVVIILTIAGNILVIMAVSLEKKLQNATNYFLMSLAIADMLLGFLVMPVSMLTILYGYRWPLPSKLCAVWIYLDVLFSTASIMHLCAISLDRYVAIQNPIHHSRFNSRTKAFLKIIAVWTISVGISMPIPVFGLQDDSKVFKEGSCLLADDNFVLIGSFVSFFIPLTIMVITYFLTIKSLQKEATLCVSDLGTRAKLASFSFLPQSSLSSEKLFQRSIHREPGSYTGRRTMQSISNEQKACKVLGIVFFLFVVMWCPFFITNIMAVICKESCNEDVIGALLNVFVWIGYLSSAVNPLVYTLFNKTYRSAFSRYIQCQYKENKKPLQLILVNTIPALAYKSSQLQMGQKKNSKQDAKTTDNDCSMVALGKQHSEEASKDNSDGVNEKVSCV
D(2) dopamine receptor (Homo sapiens), sequence (P14416 whole entry, looked up): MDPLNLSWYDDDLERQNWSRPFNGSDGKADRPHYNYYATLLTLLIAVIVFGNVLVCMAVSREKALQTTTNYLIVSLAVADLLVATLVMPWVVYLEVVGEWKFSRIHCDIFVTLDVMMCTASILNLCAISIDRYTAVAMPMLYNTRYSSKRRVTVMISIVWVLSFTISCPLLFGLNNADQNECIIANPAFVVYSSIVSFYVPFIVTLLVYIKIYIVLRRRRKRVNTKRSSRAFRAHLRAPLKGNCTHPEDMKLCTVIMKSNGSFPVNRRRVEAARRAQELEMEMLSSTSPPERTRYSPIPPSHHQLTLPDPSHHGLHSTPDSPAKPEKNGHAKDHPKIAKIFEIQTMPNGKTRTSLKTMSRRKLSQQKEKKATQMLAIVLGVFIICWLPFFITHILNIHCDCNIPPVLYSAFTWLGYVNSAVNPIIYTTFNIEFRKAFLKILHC
Muscarinic acetylcholine receptor M1 (Homo sapiens), sequence (P11229 whole entry, looked up): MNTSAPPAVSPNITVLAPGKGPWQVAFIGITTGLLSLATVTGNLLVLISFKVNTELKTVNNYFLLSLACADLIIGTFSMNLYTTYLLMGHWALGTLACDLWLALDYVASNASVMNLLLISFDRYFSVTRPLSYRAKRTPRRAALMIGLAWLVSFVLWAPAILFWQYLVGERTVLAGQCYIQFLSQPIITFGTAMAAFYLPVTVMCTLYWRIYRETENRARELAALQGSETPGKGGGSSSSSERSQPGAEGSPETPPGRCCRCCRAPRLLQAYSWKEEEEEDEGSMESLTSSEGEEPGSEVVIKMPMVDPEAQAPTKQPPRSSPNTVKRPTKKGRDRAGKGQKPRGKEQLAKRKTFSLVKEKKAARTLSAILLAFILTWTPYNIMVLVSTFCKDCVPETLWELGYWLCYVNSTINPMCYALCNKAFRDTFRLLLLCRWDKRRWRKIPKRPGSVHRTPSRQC
Beta-2 adrenergic receptor (Homo sapiens), sequence (P07550 whole entry, looked up): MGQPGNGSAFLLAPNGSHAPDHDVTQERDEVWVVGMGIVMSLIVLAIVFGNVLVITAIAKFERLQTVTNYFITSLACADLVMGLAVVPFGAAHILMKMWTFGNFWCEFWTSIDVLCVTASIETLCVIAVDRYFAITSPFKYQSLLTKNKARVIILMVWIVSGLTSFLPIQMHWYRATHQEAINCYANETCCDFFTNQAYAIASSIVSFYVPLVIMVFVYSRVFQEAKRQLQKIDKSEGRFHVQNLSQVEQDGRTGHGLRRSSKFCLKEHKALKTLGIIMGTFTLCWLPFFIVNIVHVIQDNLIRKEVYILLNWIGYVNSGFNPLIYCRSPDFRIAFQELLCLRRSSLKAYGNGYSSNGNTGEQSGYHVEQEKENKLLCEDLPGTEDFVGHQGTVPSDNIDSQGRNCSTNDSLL
KiSS-1 receptor (Homo sapiens), sequence (Q969F8 whole entry, looked up): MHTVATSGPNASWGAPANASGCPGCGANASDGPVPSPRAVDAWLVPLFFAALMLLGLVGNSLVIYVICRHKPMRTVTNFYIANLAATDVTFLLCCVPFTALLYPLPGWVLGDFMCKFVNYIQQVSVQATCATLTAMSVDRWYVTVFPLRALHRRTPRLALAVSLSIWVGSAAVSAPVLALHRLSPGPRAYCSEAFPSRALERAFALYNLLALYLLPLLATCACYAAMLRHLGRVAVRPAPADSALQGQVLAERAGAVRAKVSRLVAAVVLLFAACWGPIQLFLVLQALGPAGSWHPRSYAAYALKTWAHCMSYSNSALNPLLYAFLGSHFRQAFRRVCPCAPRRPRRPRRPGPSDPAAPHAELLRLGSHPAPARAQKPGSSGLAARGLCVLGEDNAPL

Row | Compound | Potency [1] | Potency [2] | Potency [3] | Potency [4] | Potency [5] | Potency [6] | Potency [7] | Potency [8] | Potency [9] | Potency [10] | Potency [11] | Potency [12] | Potency [13] | Potency [14] | Potency [15] | Potency [16] | Potency [17] | Potency [18] | Potency [19] | Potency [20]
1 | CCCC(=O)c1ccccc1 | inactive | inactive | inactive | inactive | inactive | inactive | inactive | inactive | inactive | inactive | inactive | inactive | inactive | inactive | inactive | inactive | inactive | inactive | inactive | –
2 | CC1OC1C1CCC2(C)OC2C1 (configuration not stated) | inactive | inactive | inactive | inactive | inactive | inactive | inactive | inactive | inactive | – | inactive | inactive | inactive | inactive | inactive | inactive | inactive | inactive | inactive | –
3 | O=C(O)c1cc(=O)c2c(OCC(O)COc3cccc4oc(C(=O)O)cc(=O)c34)cccc2o1 | inactive | inactive | inactive | inactive | inactive | inactive | inactive | inactive | inactive | inactive | – | – | – | – | inactive | inactive | inactive | inactive | inactive | inactive
4 | CC(C)c1ccc(C=O)cc1 | inactive | inactive | inactive | inactive | inactive | inactive | inactive | inactive | inactive | inactive | inactive | inactive | inactive | inactive | inactive | inactive | inactive | inactive | inactive | –
5 | Nc1ccc(N)c(Cl)c1 | inactive | 54.4 µM (active) and 27.3 µM (active) | inactive | inactive | inactive | inactive | inactive | inactive | inactive | inactive | inactive | inactive and 21.9 µM (active) | inactive | inactive and 43.6 µM (active) | – | – | – | – | – | –
6 | CCCC(=O)Nc1ccc(O)c(C(C)=O)c1 | inactive | inactive | inactive | inactive | inactive | inactive | inactive | inactive | inactive | inactive | inactive | inactive | inactive | inactive | inactive | inactive | inactive | inactive | – | –
7 | O=C1NC2NC(=O)NC2N1 (configuration not stated) | inactive | inactive | inactive | inactive | inactive | inactive | inactive | inactive | inactive | inactive | inactive | inactive | inactive | inactive | inactive | inactive | inactive | inactive | – | –

Reference: PubChem BioAssay (Tox21)
